Shown are actives, neighbours in structure and some others; about 18% of the full set was active somewhere.
LDHA block = qHTS assay for inhibitors of human lactate dehydrogenase. 480,000 tested, 0.15% active. purified LDHA, NADH/diaphorase-resazurin fluorescence; hits give low values. activity change, % (values are at about 110 or 230 µM). L-lactate dehydrogenase A chain (Homo sapiens), P00338. AID 1347041, 2019; in the data active = activity change below about -30%; inconclusive = mostly about -25% to -30%;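 also: plate controls were DMSO wells for no effect and wells without enzyme for full effect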
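LDH5 2 nM; NADH 0.06 mM, pyruvate 0.2 mM; 200 mM Tris pH 7.4, EDTA, Tween-20; 5 min RT. Detection: diaphorase 0.133 mg/mL + resazurin 37 µM, fluorescence ex540/em590 at 0 and 20 min; normalized to enzyme-free and DMSO wells.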
TDP1 cell noCPT = qHTS for Inhibitors of human tyrosyl-DNA phosphodiesterase 1 (TDP1): qHTS in cells in absence of CPT. DT40 Tdp1-/- hTDP1 cells, no CPT, ATP luminescence, 48 h. Potency, µM (doses to about 46.2 µM), for the others: at the highest dose activity change, negative = growth inhibition, most hits filed as inhibitors. 420,000 tested, 15% active. AID 686978, 2013; also: potency is read from the fitted curve at half-maximal effect; nearly all actives have a fitted effect of over 55% in size
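A cellular qHTS used chicken DT40 cells lacking endogenous Tdp1 but carrying stably transfected human TDP1. Compounds were applied without camptothecin, and cell growth kinetics were judged by ATP-dependent luminescence after ≥48 hr.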
RORgamma inh = qHTS for inhibitors of ROR gamma transcriptional activity; 310,000 tested, 5.4% active; Nuclear receptor ROR-gamma (Mus musculus), P51450; Potency, µM (top dose mostly 53.6 µM), without a hit: at the top dose activity change, negative = inhibition, usual class: inhibitors; Drosophila S2 Gal4-RORgamma UAS-luciferase reporter, 20 h; also: potency is read from the fitted curve at half-maximal effect; nearly all actives have a fitted effect of over 60% in size
Target sequence (P51450 whole entry, looked up, the tested form may be a part): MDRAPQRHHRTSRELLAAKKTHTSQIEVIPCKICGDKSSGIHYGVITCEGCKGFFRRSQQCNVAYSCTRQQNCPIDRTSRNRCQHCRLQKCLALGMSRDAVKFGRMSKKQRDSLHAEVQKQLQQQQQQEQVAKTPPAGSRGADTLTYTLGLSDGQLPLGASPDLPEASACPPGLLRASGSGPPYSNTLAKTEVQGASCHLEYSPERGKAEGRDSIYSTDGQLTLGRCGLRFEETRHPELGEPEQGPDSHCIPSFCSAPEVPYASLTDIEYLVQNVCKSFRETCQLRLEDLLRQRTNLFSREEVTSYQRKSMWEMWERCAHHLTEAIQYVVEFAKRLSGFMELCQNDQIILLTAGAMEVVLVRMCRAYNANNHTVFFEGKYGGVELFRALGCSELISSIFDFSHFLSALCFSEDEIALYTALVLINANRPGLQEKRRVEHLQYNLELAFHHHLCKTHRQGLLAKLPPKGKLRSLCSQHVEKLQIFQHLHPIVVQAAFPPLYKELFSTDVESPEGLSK
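Stably transfected Drosophila Schneider cells are the test system, with ROR gamma fused to Gal4 and luciferase under UAS control; luminescence is read after 20 hr of 700 uM copper sulfate induction at ambient temperature.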
DT40 TDP1 CPT = qHTS for Inhibitors of human tyrosyl-DNA phosphodiesterase 1 (TDP1): qHTS in cells in presence of CPT; 420,000 tested, 12% active; chicken DT40 Tdp1-/-;hTDP1 cells + 20 nM CPT, ATP luminescence, 48 h; Potency, µM (highest dose often 46.2 µM), inactives show at the highest dose activity change, negative = growth inhibition, hits mostly inhibitors; also: potency is read from the fitted curve at half-maximal effect; nearly all actives have a fitted effect of over 55% in size
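Chicken DT40 Tdp1-/- cells complemented with human TDP1, 400 cells/well, exposed to compounds plus 20 nM camptothecin for at least 48 h at 37 C; viability read as ATP content by CellTiter-Glo luminescence.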
Gal4-VP16 FLuc = VP16 counterscreen qHTS for inhibitors of ROR gamma transcriptional activity; 310,000 tested, 3.5% active; AID 2546, 2010; Drosophila S2 Gal4-VP16 UAS-luciferase, luminescence, 20 h; Potency, µM (top dose mostly 53.6 µM), for the others: top-dose activity, negative = inhibition, most hits filed as inhibitors;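 also: Gal4-VP16 expression switched on by copper sulfate through the metallothionein promoter; potency is read from the fitted curve at half-maximal effect; nearly all actives have a fitted effect of over 50% in size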
IL1B secr inh = qHTS for Inhibitors of Inflammasome Signaling: IL-1-beta AlphaLISA Primary Screen; THP-1 LPS/ATP IL-1B secretion, AlphaLISA, 16 h; hits give low values; activity change, % at 57.5 µM; 360,000 tested, 4.7% active; in the data active = activity change below about -50%; inconclusive = mostly about -30% to -49%
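THP-1 cells pretreated 1 hr with compounds (up to 57.5 uM final), then stimulated with LPS (250 ng/mL final) plus ATP (1.25 mM final); secreted IL-1B measured by AlphaLISA after 16 hr, decreased signal indicating inhibition.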
An asterisk follows results filed as active; ? = inconclusive; / = no result shown; [ ] = remark or other dose. Unless noted, calls follow the shape of the dose curve; as a rule, active = well fitted curve in the direction sought with a large enough effect; inconclusive = small, poorly fitted or top-dose-only effect, or another doubt; inactive = no such curve, though single readings can be large; an effect the other way counts as inactive or inconclusive. Unless noted, % is scaled to controls: 0 for no effect and ±100 for the full control effect.

SMILES	LDHA block	TDP1 cell noCPT	RORgamma inh	DT40 TDP1 CPT	Gal4-VP16 FLuc	IL1B secr inh
COc1ccccc1NC(=O)c1ccc2c(c1)N(CC(=O)NC(C)(C)C)C(=O)C(C)(C)O2	-1	1%	-16%	18%	6%	-3
O=C(CCCSc1nc2ccccc2s1)NC1=NCCS1	-4	-16%	0.89µM*	-27%	4.5µM*	39
CCC1CN(Cc2cn[nH]c2-c2ccc(F)cc2)Cc2cc(OC)ccc2O1 (stereo unspecified)	/	21µM*	/	?	/	/
CCOc1nc(-c2ccccc2)ccc1-c1noc(-c2cccnc2)n1	-3	3.7µM*	/	-14%	/	17
CN1/C(=C/C2CC(=O)NC2=O)C(C)(C)c2ccccc21 (stereo unspecified)	12	-10%	0%	-5%	23%	39
N#Cc1c(-c2ccccc2)cc(-c2cccs2)nc1SCC(O)CS(=O)Cc1ccccc1 (stereo unspecified)	3	/	/	/	/	/
Cc1nn(CC(=O)NC(C)(C)C)c(C)c1S(=O)(=O)N1CCCC(C(=O)N2CCCC2)C1 (stereo unspecified)	-5	/	/	/	/	/
COc1ccccc1NS(=O)(=O)c1cc(N/C(=N/S(=O)(=O)c2ccccc2)c2ccc(F)cc2)ccc1Cl	-2	21µM*	/	/	/	?
O=C(Nc1ccccc1F)C1Sc2nnc(-c3ccccc3)n2NC12CCCCC2 (stereo unspecified)	14	/	/	/	/	/
Cc1ccc(-c2nc3cc(NC(=O)c4cc(Br)ccc4Cl)ccc3o2)cc1	-3	4.6µM*	/	5.8µM*	/	/
COc1ccccc1N(CC(=O)Nc1ccc2c(c1)OCCO2)S(C)(=O)=O	-3	-6%	23%	-5%	-1%	11
Cc1ccc(-n2nc(C(=O)c3ccccc3)n3c(=O)c(Cc4ccccc4)nnc23)cc1	-2	12µM*	/	?	/	-16
COc1ccc(C2=C(O)C(=O)N(Cc3ccc(Cl)cc3)C2c2ccccc2F)cc1 (stereo unspecified)	7	/	/	/	/	/
CC(C)CCn1nc(C(=O)NCc2ccc(F)cc2)c2ccccc2c1=O	3	/	/	/	/	/
CC1(C(=O)Nc2ccc3[nH]ncc3c2)CCN1C(=O)C1(c2ccccc2)CC1 (stereo unspecified)	-3	-17%	/	8.2µM*	/	-18
c1cnc(-c2nn3c(COc4ccc5c(c4)OCO5)nnc3s2)cn1	12	/	/	/	/	/
COC(=O)[C@@]12C[C@@H](CC(=O)N3CCOCC3)C(=O)N(Cc3ccco3)C1=CCC(C)(C)C2	-16	-2%	/	-5%	/	-12
COc1ccc(CN2CCN(Cc3nc4ccccc4s3)CC2CCO)c(C)c1C (stereo unspecified)	2	15µM*	?	?	5%	?
O=C1C2C(c3ccccc3)CC=CC2C(c2ccc3ccccc3c2)N1Cc1ccccc1 (stereo unspecified)	/	/	42%	/	2%	/
O=[N+]([O-])c1cc(S(=O)(=O)N2CCCCCC2)ccc1Cl	-6	8.2µM*	-43%	?	3%	-104*
CC[C@]12c3[nH]c4ccc(Cl)cc4c3CCN1C(=O)[C@@H](CC(=O)NC(C)(C)C)C[C@@H]2C(=O)N1CCN(C(=O)c2ccco2)CC1	-14	18µM*	/	15µM*	/	-3
CC1CCC2(CC1)NC(=O)N(NC(=O)CSc1ncnc3ccccc13)C2=O (stereo unspecified)	-2	/	/	/	/	/
COc1cccc(/C=C(/C#N)c2ccccn2)c1OC(F)F	-5	/	/	/	/	/
COc1ccc(-c2cc(=O)c3cc(OC(C)=O)ccc3o2)cc1	-7	/	/	/	/	/
O=C(Nc1cccc(F)c1)c1ccc2c(c1)CCC2	-1	/	/	/	/	/
SMILES	LDHA block	TDP1 cell noCPT	RORgamma inh	DT40 TDP1 CPT	Gal4-VP16 FLuc	IL1B secr inh
O=C(COc1ccc(F)cc1)N(c1ccccn1)C1CCCCC1	-7	?	20%	?	2%	-9
NCC1CC2c3ccccc3C1c1ccccc12 (stereo unspecified)	-9	?	2%	5%	-1%	-78*
O=C(CNCC1CCCCC1)Nc1ccc(OC(F)(F)F)cc1	-13	-10%	16%	-15%	-3%	-101*
Cc1ccc2oc(-c3ccc(NC(=O)c4ccc(C)c([N+](=O)[O-])c4)cc3)nc2c1	-1	/	/	/	/	/
Cc1ccc(-c2noc(CN(C(=O)COc3cc(C)cc(C)c3C)C(C)C)n2)cc1	3	?	/	23µM*	/	/
O=C(NCc1ccc(S(=O)(=O)N2CCCC2)cc1)c1n[nH]c2ccccc12	5	/	/	/	/	/
COc1ccccc1N1CCN(C(=O)c2ccc(-c3ccc(Cl)cc3)o2)CC1	-5	2.3µM*	/	3.7µM*	/	41
COc1ccccc1-c1noc(CSc2nnc(Cc3ccccc3)n2-c2ccc(C)c(C)c2)n1	-2	23µM*	/	16µM*	/	/
CCc1ccc(NC(=O)c2nc(S(C)(=O)=O)ncc2N(Cc2ccccc2)Cc2ccco2)cc1	1	/	/	/	/	/
CN(Cc1ccccc1)C(=O)C1CCCN(Cc2ccc(Cl)cc2)C1 (stereo unspecified)	-23	26µM*	24%	-95%	-1%	?
O=C(/C=C/c1ccccc1)NC(O)C(=O)c1ccccc1 (stereo unspecified)	-3	/	/	/	/	/
CC1CCC(N(C)C(=O)CN2C(=O)NC(c3ccccc3)(c3ccccc3)C2=O)CC1 (stereo unspecified)	-5	?	/	23µM*	/	3
COc1cccc(NC(=O)CN2C(=O)CSc3ccc(S(=O)(=O)N4CCC(C)CC4)cc32)c1	0	?	?	?	-5%	-89*
Cc1cccc(C)c1NC(=O)CCCCCC1NC(=O)NC1C (stereo unspecified)	-6	22%	-1%	2%	2%	-55*
Cc1ccc2nsnc2c1NC(=S)NC(=O)c1ccco1	15	-8%	-19%[10 µM]	13%	-12%	-6
O=c1cc(Cn2nnc(-c3cccc(F)c3)n2)nc2sccn12	-4	/	/	/	/	/
Cc1ccc(CNC(=O)CCCN2C(=O)CCn3nc(-c4cn(C)c5ccccc45)cc32)cc1	-4	-1%	/	-8%	/	/
Cc1ccc(NC(=O)c2cc(NC(=O)c3ccco3)ccc2N2CCCCC2)cc1	-4	?	11%	?	-5%	6
Nc1nc(N)nc(-c2ccc([N+](=O)[O-])o2)n1	7	23µM*	/	?	/	-12
CC(C)(C)c1ccc(OCCC(=O)Nc2cccc(S(=O)(=O)NC3=NCCCCC3)c2)cc1	-2	23µM*	/	23µM*	/	-29
Cc1nc(C(=O)O)c(C(=O)O)nc1C	2	/	/	/	/	/
COc1cc(CCC(=O)OCC(=O)Nc2cccc(S(=O)(=O)N(C)C)c2)cc(OC)c1OC	-7	6%	6%	-8%	-3%	0
COC(=O)[C@@H]1C[C@]2(OC(=O)c3ccccc3)C=CC(=O)C[C@@H]2N1C(=O)OCc1ccccc1	0	7.3µM*	?	6.5µM*	?	-107*
COc1ccc(CCN2C(=O)CC(NC34CC5CC(CC(C5)C3)C4)C2=O)cc1OC (stereo unspecified)	0	18µM*	?	?	7%	18

Screening data: PubChem, National Center for Advancing Translational Sciences (NCATS)
